Results taken from the OligoGym collection.

These sequences were tested against NKPD1 (assay: pooled miR-30 sensor sort-seq; sequence = guide strand). Conditions: shRNA.
Note: reference of the scale not given here.

| Sequence | sensor-assay potency score (higher = more potent) |
| --- | --- |
| TTGTCGCGGAAAACGTCCCAGA | -1.15 |
| TCGCACATGAAACCCAGCTGGC | -0.962 |
| TACTCGTAGAGGCAGTCGCGCT | -1.54 |
| TACAACAGGTCGTCGCGGCTCT | -0.332 |
| TTGAGCAGGCTGCCGCTCGGGC | -0.937 |
| TTGTCGGGCACGTACTCGTAGA | -1.44 |
| AAAAGGAACTGCACGTTCCTGC | -0.361 |
| TTACGAACAGGTGCTTGCCCAC | -0.968 |

The sequences below were run against NLGN1 in the same assay as above. Conditions: shRNA.

| Sequence | sensor-assay potency score (higher = more potent) |
| --- | --- |
| TAAATTTCCAGTACCTTCCATA | -0.487 |
| TTGTTGTTTGGGATCATCCTGC | 0.229 |
| TTGTTGTAGAGGTATACTGAGA | -1.34 |
| TAGCATTGGACTAATAGTCATT | -0.504 |
| TTGCTCGTTGAAAAAGTCCTTT | -0.525 |
| TTGGTCAACAAGTTCTTTGTAA | 0.00294 |
| TGAGGTACCAACTCCAACCAGA | 0.0181 |
| TATCTGAAACATTGCAACCAAC | -1.43 |
| TTGGTATGAATGAATTTCGTGT | -0.285 |
| TAACATTATATCATAGTTGAGA | -0.468 |
| TTTATTTCACACAATGACCAGT | 0.0352 |
